PubChem BioAssay (EPA / NIEHS)
Records with an inconclusive call do not appear. Active and inactive are the calls of the source. The calls were made as follows, unless noted: active = hit-call score of the fitted dose curve at least 0.9, where 1 is the maximum; inactive = score below 0.9.

Read-out: Intercellular Adhesion Molecule 1 (ICAM1), ICAM1 (gene 3383)
Experiment: BSK_3C_ICAM1: BioMAP Diversity Plus: 3C Assay for Intercellular Adhesion Molecule 1 (ICAM1) Biomarker Activity (AID 2283003)
Details: primary human endothelial cells (HUVEC); actives raise or lower the signal
Procedure, shortened: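 Human vascular endothelial primary cells, 3C conditions, 24 h treatment. ICAM-1 by ELISA.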

SMILES	AC50	outcome
O=C1C(Cl)=C(Cl)C(=O)C(Cl)=C1Cl	25.4 µM (active)	–
N#CCCCCC#N	–	inactive
CC(C)(c1cc(Cl)c(O)c(Cl)c1)c1cc(Cl)c(O)c(Cl)c1	29.4 µM (active)	–
COCC(=O)N(c1c(C)cccc1C)N1CCOC1=O	–	inactive
CC(C)CCCCCCCOP(=O)(Oc1ccccc1)Oc1ccccc1	20 µM (active)	–
C=CCN(CC=C)C(=O)C(Cl)Cl	–	inactive
c1ccc(Nc2ccc3ccccc3c2)cc1	30.6 µM (active)	–
Cc1ccc(OP(=O)(Oc2ccc(C)cc2)Oc2ccc(C)cc2)cc1 (tested in a mixture with another compound)	–	inactive
O=S(=O)(c1ccccc1)c1ccccc1	–	inactive
CC(=O)/C=C/c1ccccc1	–	inactive

Biological target: human Retinoic Acid Receptor beta (RARb), RARB (gene 5915) (UniProt P10826)
Experiment: ATG_RARb_TRANS: Attagene TRANS-FACTORIAL HepG2 Assay for human Retinoic Acid Receptor beta (AID 2283004; active = hit-call score of the fitted dose curve at least 0.9, where 1 is the maximum)
Details: not given
Procedure, shortened: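 Fluorescent capillary-electrophoresis detection of GAL4-UAS reporter mRNA defines the endpoint, with induction over DMSO-treated wells scored as activity. Transiently transfected human hepatoma HepG2 cells expressing exogenous NR–Gal4 proteins are exposed to test chemicals for 24 h.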

human Retinoic Acid Receptor beta (RARb), RARB (gene 5915), sequence (P10826 whole entry, looked up): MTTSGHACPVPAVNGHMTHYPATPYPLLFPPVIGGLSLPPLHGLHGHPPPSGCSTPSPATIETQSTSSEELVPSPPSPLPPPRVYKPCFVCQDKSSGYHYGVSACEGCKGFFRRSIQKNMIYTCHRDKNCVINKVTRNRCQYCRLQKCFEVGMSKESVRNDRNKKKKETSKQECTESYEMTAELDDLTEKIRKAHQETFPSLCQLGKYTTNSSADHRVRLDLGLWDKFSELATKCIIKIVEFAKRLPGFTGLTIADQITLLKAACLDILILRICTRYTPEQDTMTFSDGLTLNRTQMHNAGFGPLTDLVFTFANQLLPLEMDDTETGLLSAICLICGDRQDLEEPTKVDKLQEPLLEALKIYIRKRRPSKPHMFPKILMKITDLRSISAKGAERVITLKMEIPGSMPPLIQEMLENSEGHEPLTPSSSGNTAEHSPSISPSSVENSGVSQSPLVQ

SMILES	outcome
CCC1CCC(=O)O1 (centres undefined)	inactive
CC[N+](=O)[O-]	inactive
CC(C)(O)C#N	inactive
CCOC(=O)COc1ccc(Cl)cc1Cl	inactive
